Inconclusive results are not listed. A number with no mark means an inactive call. Activity calls are given as the source filed them. Calls follow the shape of the dose curve; as a rule, active = well fitted curve in the direction sought with a large enough effect; inconclusive = small, poorly fitted or top-dose-only effect, or another doubt; inactive = no such curve, though single readings can be large; an effect the other way counts as inactive or inconclusive.

Experiment [1] deals with SKOV3. Description: Primary qHTS to identify gynecologic anti-cancer compounds using libraries of approved drugs and bioactive compounds (AID 1345084). Also: nearly all actives have a fitted effect of over 55% in size. The note with it: Gynecologic cancer cell panel viability, ATPlite luminescence, 48 h; series mostly up to 57.5 µM. In a few lines: (§1)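 Cell viability after 48 h drug treatment, ATPlite luminescence readout; five doses.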
In general terms: Quantitative high-throughput screening tests each substance at several concentrations.

Experiment [2] concerns Tov112D. The description is as above. The note with it: Gynecologic cancer cell panel viability, ATPlite luminescence, 48 h; series mostly up to 57.5 µM. The procedure, abridged: as §1
Experiment [3] in a line: qHTS assay to identify inhibitors of the type 1 interferon - major histocompatibility complex class I in skeletal muscle: Counter screen cell viability and HiBit confirmation (AID 1347412). As to all read-outs here: nearly all actives have a fitted effect of over 60% in size. The note with it: iHSKM muscle cells + IFN-b, HiBiT or CellTiter-Glo, 24 h; for activity change, negative = inhibition: at 45.9 µM (top of the series). The procedure, abridged:
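Human myoblast knock-in line, 4.0 ng/ml IFN-beta stimulation, 24 h compound treatment. Endpoints: HiBiT lytic luminescence (HLA-B level) and CellTiter Glo (ATP). Dosing 12 concentrations, 3-fold steps, 46 uM highest final.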

For experiment [4], the system named is Tov-21-G. Description: Primary qHTS to identify gynecologic anti-cancer compounds using libraries of approved drugs and bioactive compounds (AID 1345084). Also: nearly all actives have a fitted effect of over 55% in size. As to conditions: Gynecologic cancer cell panel viability, ATPlite luminescence, 48 h; series mostly up to 57.5 µM. In a few lines:
as §1

The nature of experiment [5]: Drug repurposing screens with cells derived from glioblastoma tumor samples (AID 1345199). Also: nearly all actives have a fitted effect of over 40% in size. As to conditions: GBM patient neurospheres viability, ATP luminescence, 48 h. The procedure, abridged:
(§2)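 Primary testing used CD133+ neurospheres from four GBM patients, seven concentrations, 48 h exposure and ATP-based viability; confirmation added three slower-growing patient lines.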

Experiment [6] relates to astro. The experiment is described as above. The note with it: viability, ATP luminescence, 48 h; series mostly up to 45.9 µM. In a few lines:
as §2

The mark [7] stands for this setting: at 45.9 µM (top of the series), tumour line B.
[8] abbreviates: at 45.9 µM (top of the series), tumour line D.
Setting [9] is: at 46 µM (top of the series), tumour line A.
The mark [10] stands for this setting: at 46.1 µM (top of the series), tumour line C.
The mark [11] stands for this setting: at 20 µM (top of the series), tumour line C.
The mark [12] stands for this setting: at 21.2 µM (top of the series), tumour line B.
Where [13] appears, read: at 21.2 µM (top of the series), tumour line D.
Where [14] appears, read: at 21.3 µM (top of the series), tumour line A.
% is scaled to controls: 0 for no effect and ±100 for the full control effect; potency is read from the fitted curve at half-maximal effect.

On to `Cc1nc(Nc2n[nH]c3c2CN(C(=O)N[C@H](CN(C)C)c2ccccc2)C3(C)C)c2sccc2n1`, for which the values for the Potency in experiment [1], in experiment [2] and in experiment [3] (HiBiT) were 7.08 µM (active), 8.91 µM (active) and 0.0625 µM (active), respectively. In addition, the activity change, negative = inhibition in experiment [3] (Viability) is 5.01%.

For `CC(C)Nc1cc(C(F)(F)F)cc2nc(NC(=O)c3cccnc3)nn12`, the Potency result in experiment [1] and in experiment [4] was “inactive” throughout.

As to `CS(=O)(=O)c1ccc(-c2cnc(N)c(C(=O)Nc3ccccc3)n2)cc1`, in experiment [4], the Potency was 8.91 µM (active). In addition, in experiment [2], the Potency entry is “inactive”.

Turning to `CNC(=O)c1c(F)cccc1Nc1nc(Nc2cc3c(cc2OC)CCN3C(=O)CN(C)C)nc2[nH]ccc12`, the Potency result in experiment [4] and in experiment [2] was “inactive” each time. The Potency in experiment [3] (Viability) was 24.9 µM (active).

As for `O=C(CCCCCCC(=O)Nc1ccc([C@H]2O[C@@H](CSc3nc(-c4ccccc4)c(-c4ccccc4)o3)C[C@@H](c3ccc(CO)cc3)O2)cc1)NO`, the Potency result in experiment [2] was “inactive”.

For the compound `COc1cccc2c(NCc3ccccc3)nc(-n3c(N)nc4ccccc43)nc12`, the values for the Potency in experiment [3] (HiBiT) and in experiment [3] (Viability) were 12.5 µM (active) and 17.6 µM (active), respectively.

Regarding `O=c1[nH]nc(Sc2ncc([N+](=O)[O-])s2)n1-c1ccc2c(c1)OCCO2`, in experiment [3] (HiBiT), the Potency is 14 µM (active).

For the compound `O=C(O)CO.[NH2-].[NH2-].[Pt+2]`, the activity, negative = cell killing in experiment [5] (setting [7]) was -16.9%; in experiment [5] (setting [8]), 26.7%; in experiment [5] (setting [9]) it was -24.8%; in experiment [5] (setting [10]), -11%. In experiment [6], the Potency result was “inactive”.

Regarding `C=CC(=O)Nc1cc2c(Nc3ccc(F)c(Cl)c3)ncnc2cc1C#CC(C)(C)N1CCN(C)CC1`, in experiment [3] (Viability), the Potency is 22.2 µM (active).

Regarding `CC=CC1=C(C(=O)O)N2C(=O)[C@H](NC(=O)[C@H](N)c3ccc(O)cc3)[C@@H]2SC1`, the activity, negative = cell killing in experiment [5] (setting [7]) was -15%; in experiment [5] (setting [8]), -0.836%; in experiment [5] (setting [9]) it was -26.1%; in experiment [5] (setting [10]) it was -17.4%. Also, the Potency entry in experiment [6] is “inactive”.

In the case of `c1nc2nc(Nc3ccc(N4CCOCC4)cc3)nc(NC3CCCCC3)c2[nH]1`, the Potency result in experiment [2] was “inactive”. Also, the Potency in experiment [3] (HiBiT) is 6.25 µM (active).

Consider `CN(c1ncccc1CNc1nc(Nc2ccc3c(c2)CC(=O)N3)ncc1C(F)(F)F)S(C)(=O)=O`, for which the Potency in experiment [3] (HiBiT) was 4.97 µM (active). The activity change, negative = inhibition in experiment [3] (Viability) is 13.6%.

Consider `Cc1ccc(-c2ncn(-c3ccc(Nc4nccc(-c5cccc(N6CCOCC6)c5)n4)cc3)n2)cn1`, for which, in experiment [3] (HiBiT), the Potency was 2.49 µM (active). Also, the activity change, negative = inhibition in experiment [3] (Viability) was -8.69%.

Regarding `CC[C@@H]1C(=O)N(C)c2cnc(Nc3ccc(C(=O)NC4CCN(C)CC4)cc3OC)nc2N1C1CCCC1`, the activity change, negative = inhibition in experiment [3] (Viability) is -4.51%.

Turning to `CN1CCN(c2cc(C(=O)Nc3ccc4c(c3)-c3c(c(C(N)=O)nn3-c3ccc(F)cc3)CC4)c(Cl)cn2)CC1`, the Potency is 22.2 µM (active) in experiment [3] (HiBiT) and 27.9 µM (active) in experiment [3] (Viability).

For the compound `COc1ccc(CC2c3cc(OC)c(OC)cc3CC[N+]2(C)CCC(=O)OCCCCCOC(=O)CC[N+]2(C)CCc3cc(OC)c(OC)cc3C2Cc2ccc(OC)c(OC)c2)cc1OC` (stereo not given), the activity, negative = cell killing in experiment [5] (setting [11]) is -5.82%; in experiment [5] (setting [12]), -8.61%; in experiment [5] (setting [13]), -8.93%; in experiment [5] (setting [14]) it was -14%. Further, the Potency entry in experiment [6] was “inactive”.

Consider `CC(C)(C)c1cnc(CSc2cnc(NC(=O)C3CCNCC3)s2)o1`, for which, in experiment [3] (HiBiT), the Potency is 0.351 µM (active). Besides, the activity change, negative = inhibition in experiment [3] (Viability) is 9.32%.

For the compound `O=c1[nH]c(=O)n(C2CCCO2)cc1F` (stereo not given), the activity, negative = cell killing in experiment [5] (setting [7]) was -6.45%; in experiment [5] (setting [8]) it was -14.2%; in experiment [5] (setting [9]), -9.36%; in experiment [5] (setting [10]) it was -4%. Moreover, the Potency entry in experiment [6] was “inactive”.

On to `C[C@H]1C[C@@H]2[C@@H]([C@@H](O)C[C@@]3(C)[C@H]2CC[C@]3(O)C(=O)CO)[C@@]2(C)C=CC(=O)C=C12`, for which the activity, negative = cell killing in experiment [5] (setting [11]) is -10.7%; in experiment [5] (setting [12]) it was -18.9%; in experiment [5] (setting [13]), -26.6%; in experiment [5] (setting [14]) it was -9.28%. For the same compound, the Potency result in experiment [6] is “inactive”.

As for `CC(C)c1ccc(Cn2ccc3c4c(N)nc(NC5CC5)nc4ccc32)cc1`, the Potency is 17.6 µM (active) in experiment [3] (HiBiT) and 27.9 µM (active) in experiment [3] (Viability).

Consider `CN1c2cc(O)c(N=NC(N)=O)cc2CC1S(=O)(=O)O` (stereo not given), for which the activity, negative = cell killing was -14.6% in experiment [5] (setting [7]), 7.92% in experiment [5] (setting [8]) and -16.8% in experiment [5] (setting [10]). In experiment [6], the Potency entry was “inactive”.

Consider `CC(C)(C)NC(=O)[C@H]1CN(Cc2cccnc2)CCN1C[C@@H](O)C[C@@H](Cc1ccccc1)C(=O)N[C@H]1c2ccccc2C[C@H]1O`, for which the activity, negative = cell killing in experiment [5] (setting [10]) is 35.7%. The Potency in experiment [5] (tumour line A) was 17.8 µM (active).

For `COCCn1c2c([n+](Cc3cnccn3)c1C)C(=O)c1ccccc1C2=O`, the Potency was 1.98 µM (active) in experiment [3] (HiBiT) and 2.49 µM (active) in experiment [3] (Viability).

Turning to `O=C(NC1CCNCC1)c1[nH]ncc1NC(=O)c1c(Cl)cccc1Cl`, the Potency in experiment [3] (HiBiT) was 0.442 µM (active). Besides, the activity change, negative = inhibition in experiment [3] (Viability) was 4.1%.

For the compound `COC(=O)[C@]12CCC(C)(C)C[C@@H]1[C@@H]1C(=O)C=C3[C@@]4(C)C=C(C#N)C(=O)C(C)(C)[C@@H]4CC[C@@]3(C)[C@]1(C)CC2`, the Potency in experiment [6] was 3.16 µM (active).

As to `CC(C)C[C@H](NC(=O)CNC(=O)c1cc(Cl)ccc1Cl)B(O)O`, in experiment [3] (HiBiT), the Potency was 0.557 µM (active).

As for `Cn1cncc1[C@@](N)(c1ccc(Cl)cc1)c1ccc2c(c1)c(-c1cccc(Cl)c1)cc(=O)n2C`, the activity change, negative = inhibition in experiment [3] (HiBiT) is -17.7%; in experiment [3] (Viability) it was -17.4%.

As for `COC(=O)C[C@](O)(CCCC(C)(C)O)C(=O)O[C@@H]1C(OC)=C[C@]23CCCN2CCc2cc4c(cc2[C@H]13)OCO4`, the activity, negative = cell killing in experiment [5] (setting [10]) was -97.3%. The Potency in experiment [5] (tumour line A) was 0.224 µM (active); in experiment [5] (tumour line B), 0.316 µM (active); in experiment [5] (tumour line D), 1 µM (active); in experiment [6], 0.251 µM (active); in experiment [3] (HiBiT), 0.279 µM (active). For the same compound, the activity change, negative = inhibition in experiment [3] (Viability) was 0.0855%.

Values taken from PubChem BioAssay (NCATS).
